# ELG1 repair inh: inhibitors of ELG1-dependent DNA repair in HEK293T cells; AID 504467; 330,000 tested, 2.3% active; Potency, µM (top dose mostly 46.1 µM), for the others: top-dose activity change, negative = inhibition, usual class: inhibitors; HEK293T ELG1-luciferase reporter, luminescence, 16 h; DNA damage induced by 5-fluorouridine; further: on the % scale 0 is the no-effect control and ±100 the full control effect; nearly all actives have a fitted effect of over 55% in size
#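 Cells (2,000 per well) received 5-fluorouridine plus test compound or DMSO and were incubated 16 hr at 37 °C, 5% CO2. Luciferase activity was read by luminescence 30 min after ONE-Glo addition; signal suppression marked inhibition of damage-induced ELG1 function.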
# RORg inh: inhibitors of mouse ROR gamma transcriptional activity | P51450 | Drosophila S2 Gal4-RORgamma UAS-luciferase reporter, 20 h | Potency, µM (top dose mostly 53.6 µM), without a hit: at the highest dose activity change, negative = inhibition, hits mostly inhibitors | 310,000 tested, 5.4% active; further: on the % scale 0 is the no-effect control and ±100 the full control effect; nearly all actives have a fitted effect of over 60% in size
# Target sequence (P51450 whole entry, looked up, the tested form may be a part): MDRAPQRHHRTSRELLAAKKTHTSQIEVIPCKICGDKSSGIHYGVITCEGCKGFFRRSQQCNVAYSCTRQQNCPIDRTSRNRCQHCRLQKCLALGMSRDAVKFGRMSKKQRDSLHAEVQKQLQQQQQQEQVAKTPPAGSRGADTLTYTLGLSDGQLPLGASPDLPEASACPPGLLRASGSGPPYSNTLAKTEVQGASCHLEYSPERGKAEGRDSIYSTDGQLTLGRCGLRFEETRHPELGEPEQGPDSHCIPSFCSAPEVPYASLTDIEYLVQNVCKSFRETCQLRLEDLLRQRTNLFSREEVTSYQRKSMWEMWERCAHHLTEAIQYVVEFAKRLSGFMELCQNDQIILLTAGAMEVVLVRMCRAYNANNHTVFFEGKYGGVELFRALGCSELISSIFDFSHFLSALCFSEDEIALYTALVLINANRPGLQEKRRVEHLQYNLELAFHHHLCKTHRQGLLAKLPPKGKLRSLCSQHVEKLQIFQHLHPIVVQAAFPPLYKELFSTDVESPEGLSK
#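 Stably transfected Drosophila Schneider cells are the test system, with ROR gamma fused to Gal4 and luciferase under UAS control; luminescence is read after 20 hr of 700 uM copper sulfate induction at ambient temperature.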
# SW480 rerep: induces DNA re-replication in SW480 colon adenocarcinoma cells; 340,000 tested, 1.8% active; SW480 DNA re-replication, Hoechst DNA content imaging, 48 h; Potency, µM (titrated, usually from 46.1 µM), inactives show at the highest dose re-replication activation, most hits filed as activators; further: % of control where 0% means no effect; nearly all actives have a fitted effect of over 55% in size
#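 Treated cells incubate 48 hr (37 C, 5% CO2), are stained 40 min with Hoechst, and nuclear fluorescence is enumerated; a rise in nuclei with high DNA signal marks re-replication.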
# VP16 counter: counter-screen for ROR gamma inhibitors: Gal4-VP16 reporter | Drosophila S2 Gal4-VP16 UAS-luciferase, luminescence, 20 h | 310,000 tested, 3.5% active | Potency, µM (highest dose often 53.6 µM), for the others: at the highest dose activity, negative = inhibition, most hits filed as inhibitors | AID 2546;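 further: Gal4-VP16 expression switched on by copper sulfate through the metallothionein promoter; on the % scale 0 is the no-effect control and ±100 the full control effect; nearly all actives have a fitted effect of over 50% in size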
# MCF10A rereplic: inducers of DNA re-replication in MCF 10A breast cells. Potency, µM (doses to about 46.1 µM), for the others: top-dose activity, positive = re-replication, most hits filed as activators. MCF 10A DNA re-replication, Hoechst nuclear intensity, 48 h. 350,000 tested, 2.9% active; further: % of control where 0% means no effect; nearly all actives have a fitted effect of over 50% in size
# Numbers without * were called inactive; ? = inconclusive; · = no result given; [ ] = dose if it differs, or a comment. Compounds with a hit are over-represented: about 10% of the library has one in this group of screens. The call rests on the fitted dose curve; in most records, active means well fitted curve in the direction sought with a large enough effect; inconclusive means small, poorly fitted or top-dose-only effect, or another doubt; inactive means no such curve, though single readings can be large; an effect the other way counts as inactive or inconclusive. Potency means the concentration at half of the fitted maximal effect.
SMILES,ELG1 repair inh,RORg inh,SW480 rerep,VP16 counter,MCF10A rereplic
Clc1nc(Cl)nc(Cl)n1,·,-0.1%,·,-4.5%,·
COC(=O)CCCc1[se]c2ccccc2c1I,·,42.0%,·,-3.1%,·
C/C=C1/CN2CC[C@]34C(=C(C=O)[C@@H]1C[C@H]23)Nc1c(O)cccc14,·,30.3%,·,2.8%,·
CN1C(=O)C(=Cc2sc(=O)n(-c3ccccc3)c2N(C)C)C(=O)N(C)C1=O,?,-27.6%,28.2%,-6.7%,18.4µM*
C=C1C(C)C2C(Cc3ccccc3)NC(=O)C23C(OC(C)=O)C=CC(C)(O)CC(C)CC=CC3C1O (configuration not stated),·,·,3.66µM*,·,?
O=C(c1ccc2c(c1)OCO2)C1CCCN(Cc2ccccn2)C1 (configuration not stated),-11.8%,3.16µM*,-4.1%,?,13.2%
CC1(C)N(O)C2CCCCC2N1O (configuration not stated),22.0%,15.8µM*,-0.7%,?,10.0%
CCN1CCC[C@@H](OC(=O)C(c2ccccc2)c2ccccc2)C1,·,26.1%[2.98 µM],-9.0%[20.6 µM],-4.3%[17 µM],-5.1%[20.6 µM]
N#CC(Br)Br,?,2.51µM*,-23.8%,1.2%,-4.0%
CCOP(=O)(OCC)C(Nc1cccc(C(F)(F)F)c1)c1ccc(Br)cc1 (configuration not stated),-13.4%,?,·,-23.0%,·
CCN(CC)S(=O)(=O)c1cc(NC(=O)C(C)N2CC=C(c3ccccc3)CC2)ccc1C (configuration not stated),14.6µM*,14.4%,?,?,7.7%
CCOc1ccc(-c2nc3ccc(-c4nc5ccc(N6CCN(C)CC6)cc5[nH]4)cc3[nH]2)cc1,·,2.24µM*,·,?,·
Fc1ccccc1-c1n[nH]c(=S)n1Cc1ccccc1,-9.4%,7.08µM*,?,11.2µM*,-8.9%
ClC(Cl)Br,·,-2.2%,·,-6.4%,·
CC(C)Oc1cc(-n2nc(C(C)(C)C)oc2=O)c(Cl)cc1Cl,·,34.5%,·,?,·
CCCCC/C=C\C/C=C\C/C=C\C/C=C\CCCC(=O)OCCN,·,8.7%,·,?,·
NC(N)=NN=C(/C=C/c1ccc([N+](=O)[O-])o1)/C=C/c1ccc([N+](=O)[O-])o1,·,5.01µM*,?,?,?
COC(=O)C1C(c2ccccc2)C2C(=O)c3c(OC)cc(OC)cc3O[C@@]12c1ccc(OC)cc1 (some centres not stated),·,4.1%[10 µM],·,-10.1%[10 µM],·
C#C[C@]1(O)CC[C@H]2[C@@H]3CCC4=Cc5nc6nc7ccccc7n6cc5C[C@]4(C)[C@H]3CC[C@@]21C,7.94µM*,·,7.94µM*,·,?
O=C1NC(=O)C(=Cc2cccc(OCCOc3ccccc3)c2)C(=O)N1,?,?,7.0%,?,0.3%
O=C(N/N=C/c1c(O)n(CCC2=CCCCC2)c(=O)[nH]c1=O)c1ccccc1,?,11.2µM*,?,?,19.3%
C/C(=N\NC(=O)c1ccncc1)c1c(O)n(Cc2ccccc2)c(=O)[nH]c1=O,?,13.7%,-4.1%,?,0.4%
Cc1nn(Cc2ccccc2)c2c1C(c1ccco1)C(C#N)=C(N)O2 (configuration not stated),11.2%,7.08µM*,2.5%,-17.3%,4.9%
CCCCN1C(=O)NC(=O)C2(Cc3c(nc4c(C)cccn4c3=O)N3CCc4ccccc4C32)C1=O (configuration not stated),20.6µM*,2.8%,?,?,?
C[C@@H]([C@@H](O)c1ccccc1)N(C)C(=O)Cc1ccccc1,·,·,-2.6%,·,6.3%
SMILES,ELG1 repair inh,RORg inh,SW480 rerep,VP16 counter,MCF10A rereplic
Cc1ccc(CNCCc2ccccc2F)cc1,16.7%,-0.6%,-0.7%,4.2%,?
COC(=O)[C@@H]1[C@@H](O)[C@@]2(O)c3c(OC)cc(OC)cc3O[C@@]2(c2ccc(OC)cc2)[C@H]1c1ccccc1,·,0.398µM*,·,0.1µM*,·
CC(=O)OC[C@H](N)C(=O)c1ccccc1,·,2.7%,·,-5.9%,·
O=C(Nc1cccc(C(F)(F)F)c1)OC1CN2CCC1CC2 (configuration not stated),-1.5%,11.7%,5.9%,-0.3%,-0.5%
CCOP(=O)(OCC)C(=Cc1cc(C(C)(C)C)c(O)c(C(C)(C)C)c1)P(=O)(OCC)OCC,·,?,·,-10.8%,·
C[C@H]1CCC[C@H](O)CCCCCc2cc(O)cc(O)c2C(=O)O1,7.31µM*,?,?,?,?
